Results reported in PubChem BioAssay (EPA / NIEHS).
Records with an inconclusive call do not appear. Active and inactive are the calls of the source. Rule for the calls, unless noted: active = hit-call score of the fitted dose curve at least 0.9, where 1 is the maximum; inconclusive = response in the unintended direction; inactive = score below 0.9.

Key:
[1] = TOX21_p53_BLA_p3_viability: Viability Assessment in the Tox21 HCT-116 p53 Agonism Beta-lactamase Assay, Phase 3 (AID 2283593);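 note: cells exposed to compound for 16 h before reading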
Method in brief: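 Cellular ATP was quantified by CellTiter-Glo luminescence, read after 30 min at room temperature. Beforehand, HCT116 cells (4000/well) received compound 5 h post-seeding, 217-fold diluted from DMSO, then incubated 16 h at 37C.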

[2] = target: Cellular tumor antigen p53 (Homo sapiens) (UniProt P04637); experiment: TOX21_p53_BLA_p3_ratio: Tox21 HCT-116 p53 Agonism Beta-lactamase Assay, Ratio, Phase 3 (AID 2283596)
Cellular tumor antigen p53 (Homo sapiens), sequence (P04637 whole entry, looked up): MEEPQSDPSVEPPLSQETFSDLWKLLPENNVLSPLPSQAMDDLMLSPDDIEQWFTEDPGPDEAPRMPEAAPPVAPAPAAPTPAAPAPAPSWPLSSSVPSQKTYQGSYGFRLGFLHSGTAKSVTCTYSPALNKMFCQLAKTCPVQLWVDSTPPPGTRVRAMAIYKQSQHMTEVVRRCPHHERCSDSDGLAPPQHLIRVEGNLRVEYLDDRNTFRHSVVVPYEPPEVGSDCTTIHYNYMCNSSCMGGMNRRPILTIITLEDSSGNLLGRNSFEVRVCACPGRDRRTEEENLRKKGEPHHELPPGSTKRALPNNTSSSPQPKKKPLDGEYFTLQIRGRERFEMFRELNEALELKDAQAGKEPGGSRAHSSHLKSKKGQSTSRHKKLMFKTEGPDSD
Method in brief: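 Cells were seeded at 4000/well, rested 5 h at 37C, then dosed with DMSO compound solutions (217-fold dilution) for 16 h. CCF4-AM substrate was loaded for 2 h at room temperature, and the 460/530 nm emission ratio was fitted for gain of signal versus DMSO.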

[3] = TOX21_p53_BLA_p4_viability: Viability Assessment in the Tox21 HCT-116 p53 Agonism Beta-lactamase Assay, Phase 4 (AID 2283597);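 note: hits lower the luminescence signal meaning cytotoxicity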
Method in brief: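 Cytotoxicity was inferred from loss of CellTiter-Glo luminescence. HCT116 cells had been dosed with compounds after 5 h plating, incubated 16 h at 37C and 5% CO2, and exposed to the CCF4-AM substrate for 2 h.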

[4] = target: Cellular tumor antigen p53 (Homo sapiens) (UniProt P04637); experiment: TOX21_p53_BLA_p4_ratio: Tox21 HCT-116 p53 Agonism Beta-lactamase Assay, Ratio, Phase 4 (AID 2283601)
Method in brief: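 Signal is the blue/green (460nm/530nm) ratio of cleaved versus uncleaved CCF4-AM substrate, read after 2 h substrate loading. Cells were HCT116 carrying the p53-responsive beta-lactamase reporter, dosed 16 h at 37C, 5% CO2; CellTiter-Glo measured in parallel.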

[5] = target: Cellular tumor antigen p53 (Homo sapiens) (UniProt P04637); experiment: TOX21_p53_BLA_p5_ratio: Tox21 HCT-116 p53 Agonism Beta-lactamase Assay, Ratio, Phase 5 (AID 2283599)
Method in brief: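 Beta-lactamase reporter ratio (blue 460 nm over green 530 nm, 405 nm excitation) after 2 h CCF4-AM loading, in HCT-116 cells exposed 16 h at 37 C to compounds pinned at 217-fold dilution. Increases relative to DMSO baseline scored.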

[6] = TOX21_p53_BLA_p5_viability: Viability Assessment in the Tox21 HCT-116 p53 Agonism Beta-lactamase Assay, Phase 5 (AID 2283600)
Method in brief: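 Luciferase-coupled ATP quantitation of cells treated for 16 h (37C, 5% CO2) with test chemicals delivered in DMSO via a 217-fold dilution; 4000 cells/well; reagent incubated 30 min at room temperature before luminescence reading.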

[7] = CCTE_Deisenroth_AIME_96WELL_CTox_Active: Cytotoxicity Assessment (CTOX) in CCTE's 96-well Estrogen Receptor Transactivation Assay with AIME metabolic competence (metabolism positive), Deisenroth Lab (AID 2284028)
Method in brief: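 Cytotoxicity in VM7Luc4E2 breast cells after 24 h exposure to medium from a 2 h metabolic pre-incubation with induced rat hepatic S9 in alginate microspheres; fluorescent live-cell protease readout, 10-point series 0.002–200 uM, n=4.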

[8] = CCTE_Deisenroth_AIME_96WELL_CTox_Inactive: Cytotoxicity Assessment (CTOX) in CCTE's 96-well Estrogen Receptor Transactivation Assay without AIME metabolic competence (metabolism negative), Deisenroth Lab (AID 2284029)
Method in brief: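 Cytotoxicity in VM7Luc4E2 breast cells was scored as loss of fluorescent signal from a live-cell protease substrate 24 h after exposure, using bidirectional curve fitting. Test media came from a 2 h metabolism-negative pre-incubation (alginate-water, no hepatic S9) of compounds at 0.002-200 uM, with at least four replicates.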

[9] = CCTE_Shafer_MEA_dev_firing_rate_mean: CCTE's Neural Network Formation Assay for Mean Firing Rate, Shafer Lab (AID 2284031; active = hit-call score of the fitted dose curve at least 0.9, where 1 is the maximum; inactive = score below 0.9)
Method in brief: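 Read-out: spike count/recording length, averaged over active electrodes, then AUC across days 5, 7, 9, 12. Rat cortical cultures on MEA; continuous 12-day exposure, media and treatment renewed DIV 5, 9; DMSO baseline.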

[10] = CCTE_Shafer_MEA_dev_per_burst_spike_percent: CCTE's Neural Network Formation Assay for Percent of Spikes in a Burst, Shafer Lab (AID 2284032; active = hit-call score of the fitted dose curve at least 0.9, where 1 is the maximum; inactive = score below 0.9)
Method in brief: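 Value is trapezoidal AUC over recordings on days 5, 7, 9 and 12 of the well-mean fraction of spikes falling in single-electrode bursts; rat cortical cultures exposed continuously from plating, treatment renewed DIV 5 and 9, fitted downward against DMSO.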

[11] = CCTE_Shafer_MEA_dev_active_electrodes_number: CCTE's Neural Network Formation Assay for Number of Active Electrodes, Shafer Lab (AID 2284040)
Method in brief: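 Developing rat cortical networks on MEAs, exposed DIV 0–12. Value is the AUC of active-electrode counts (≥5 spikes/min) from days 5, 7, 9, 12, relative to DMSO.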

[12] = CCTE_Shafer_MEA_dev_burst_rate: CCTE's Neural Network Formation Assay for Burst Rate, Shafer Lab (AID 2284042; active = hit-call score of the fitted dose curve at least 0.9, where 1 is the maximum; inactive = score below 0.9)
Method in brief: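 Primary rat cortical neurons on PEI-coated 48-well MEA plates (laminin added with cells at plating) (16 electrodes/well), exposed from plating to day 12, dosing renewed at DIV 5 and 9. Burst rate averaged over active electrodes, recorded DIV 5, 7, 9, 12, summarized as AUC; loss versus DMSO.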

[13] = CCTE_Shafer_MEA_dev_bursting_electrodes_number: CCTE's Neural Network Formation Assay for Number of Bursting Electrodes, Shafer Lab (AID 2284043)
Method in brief: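 Number of electrodes reaching ≥1 burst every 2 min was recorded at DIV 5, 7, 9 and 12 and collapsed as trapezoidal area under the curve. Cultures were rat cortical neurons on MEA plates, dosed continuously from plating with medium and treatment refreshed on DIV 5 and 9.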

[14] = CCTE_Shafer_MEA_dev_per_burst_interspike_interval: CCTE's Neural Network Formation Assay for Burst Interspike Interval, Shafer Lab (AID 2284044; active = hit-call score of the fitted dose curve at least 0.9, where 1 is the maximum; inactive = score below 0.9)
Method in brief: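 Rat cortical primary cultures, 16 electrodes/well; compound from plating, renewed with full media change DIV 5 and 9. Spikes via adaptive detector; per-burst ISI well-mean over active bursting electrodes; AUC of DIV 5/7/9/12 recordings; loss-direction fit vs DMSO.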

[15] = CCTE_Shafer_MEA_dev_burst_duration_mean: CCTE's Neural Network Formation Assay for Mean Burst Duration, Shafer Lab (AID 2284045; active = hit-call score of the fitted dose curve at least 0.9, where 1 is the maximum; inactive = score below 0.9)
Method in brief: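 Mean single-electrode burst duration (first to last spike), averaged over bursting electrodes per well, then integrated as area-under-curve across recordings at days 5, 7, 9 and 12. Rat cortical cultures on MEAs, compound present from plating, refreshed at feeds.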

[16] = CCTE_Shafer_MEA_dev_interburst_interval_mean: CCTE's Neural Network Formation Assay for Mean Interburst Interval, Shafer Lab (AID 2284046; active = hit-call score of the fitted dose curve at least 0.9, where 1 is the maximum; inactive = score below 0.9;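 note: well-mean interburst interval of bursting electrodes as AUC over four recording days; curve fitted for decrease in interburst interval relative to DMSO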)
Method in brief: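 Recordings on days 5, 7, 9 and 12 give well-mean interburst interval across actively bursting electrodes, summarized as area under the curve. Cultures: rat cortical neurons, continuous exposure from day 0, compound renewed at feeds; decrease analyzed versus DMSO.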

[17] = CCTE_Shafer_MEA_dev_inter_network_spike_interval_mean: CCTE's Neural Network Formation Assay for Mean Inter-network Spike Interval, Shafer Lab (AID 2284047; active = hit-call score of the fitted dose curve at least 0.9, where 1 is the maximum; inactive = score below 0.9)
Method in brief: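 Primary rat cortical neurons on 16-electrode MEA wells, exposed from plating day 0 through DIV 12, compound renewed at DIV 5 and 9 media changes. Mean interval between network-spike peaks recorded DIV 5, 7, 9, 12; collapsed as trapezoidal AUC, fitted downward versus DMSO.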

[18] = CCTE_Shafer_MEA_dev_network_spike_number: CCTE's Neural Network Formation Assay for Number of Network Spikes, Shafer Lab (AID 2284048; active = hit-call score of the fitted dose curve at least 0.9, where 1 is the maximum; inactive = score below 0.9;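 note: synchronized bursts across electrodes counted on days 5 7 9 12 and integrated as AUC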)
Method in brief: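 Number of network spikes (coordinated firing across electrodes) recorded on days 5, 7, 9 and 12 and summarised as area under the curve. Rat cortical cultures on MEA, continuous compound exposure with full medium/treatment exchange at DIV 5 and 9.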

[19] = CCTE_Shafer_MEA_dev_network_spike_peak: CCTE's Neural Network Formation Assay for Mean Number of Electrodes in Network Spike, Shafer Lab (AID 2284049; active = hit-call score of the fitted dose curve at least 0.9, where 1 is the maximum; inactive = score below 0.9)
Method in brief: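 Rat cortical primary culture, 1.5 x 10^5 cells/well, 48-well MEA (16 electrodes/well). Dosing day 0 through DIV 12, full media/compound exchange DIV 5, 9. AxIS adaptive spike detection; AUC over days 5/7/9/12; loss-of-signal vs DMSO.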

[20] = CCTE_Shafer_MEA_dev_spike_duration_mean: CCTE's Neural Network Formation Assay for Mean Spike Duration, Shafer Lab (AID 2284051; active = hit-call score of the fitted dose curve at least 0.9, where 1 is the maximum; inactive = score below 0.9;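 note: mean network spike duration pooled as area under curve over DIV 5 to 12 recordings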)
Method in brief: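 Primary rat cortical neurons on 16-electrode MEA wells (PEI-coated, laminin in plating drop), exposed from plating through DIV 12 with compound renewed at DIV 5 and 9. Mean network-spike duration recorded DIV 5, 7, 9, 12; trapezoidal AUC across days, DMSO baseline.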

[21] = CCTE_Shafer_MEA_dev_network_spike_duration_std: CCTE's Neural Network Formation Assay for Standard Deviation of Network Spike Duration, Shafer Lab (AID 2284052; active = hit-call score of the fitted dose curve at least 0.9, where 1 is the maximum; inactive = score below 0.9;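 note: hits are decreases in network spike duration SD versus DMSO vehicle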)
Method in brief: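 Primary rat cortical neurons on PEI-coated 16-electrode MEA wells, exposed from plating day 0 through day 12 with compound renewed at DIV 5 and 9. Network spike duration SD recorded on days 5, 7, 9, 12, collapsed as trapezoidal AUC; loss-of-signal fit versus DMSO.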

[22] = CCTE_Shafer_MEA_dev_per_network_spike_spike_number_mean: CCTE's Neural Network Formation Assay for Mean Number of Spikes in a Network Spike, Shafer Lab (AID 2284053; active = hit-call score of the fitted dose curve at least 0.9, where 1 is the maximum; inactive = score below 0.9)
Method in brief: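 Primary rat cortical neurons on 48-well, 16-electrode MEA plates were exposed from plating to DIV 12, with dosing renewed on DIV 5 and 9. Spikes per network spike (0.05 s peak window) were recorded on DIV 5, 7, 9 and 12 and collapsed as trapezoidal AUC versus DMSO.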

[23] = CCTE_Shafer_MEA_dev_per_network_spike_spike_percent: CCTE's Neural Network Formation Assay for Percent of Spikes in a Network Spike, Shafer Lab (AID 2284054; active = hit-call score of the fitted dose curve at least 0.9, where 1 is the maximum; inactive = score below 0.9)
Method in brief: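 Metric: fraction of spikes falling in a 0.05 s window at network-spike peaks. Recordings were made on days 5, 7, 9 and 12 and collapsed by trapezoidal AUC. Cultures were rat cortical neurons on MEA plates, dosed continuously from plating, re-dosed at media changes.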

[24] = CCTE_Shafer_MEA_dev_LDH: CCTE's Lactate Dehydrogenase Assay for Cytotoxicity in the Neural Network Formation Assay, Shafer Lab (AID 2284068);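 note: exposure for twelve days from plating with re-dosing on DIV 5 and 9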
Method in brief: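 Primary rat cortical neurons were plated on PEI/laminin MEA plates and exposed from day 0 for twelve days, with compound renewed at DIV 5 and 9. Cytotoxicity was determined by spectrophotometric LDH assay relative to DMSO.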

[25] = CCTE_Shafer_MEA_dev_AB: CCTE's Alamar Blue Assay for Cytotoxicity in the Neural Network Formation Assay, Shafer Lab (AID 2284083);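 note: twelve days of exposure from plating with re-dosing on DIV 5 and 9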
Method in brief: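 Primary rat cortical neurons on PEI-coated 48-well MEA plates, 1.5 x 10^5 cells/well in laminin drop; compound exposure from day 0 of plating for twelve days, renewed at medium changes on DIV 5 and 9. Viability read as resazurin reduction by fluorescence, relative to DMSO.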

[26] = CCTE_Shafer_MEA_dev_mutual_information_norm: CCTE's Neural Network Formation Assay for Mutual Information Normalization, Shafer Lab (AID 2284091; active = hit-call score of the fitted dose curve at least 0.9, where 1 is the maximum; inactive = score below 0.9)
Method in brief: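 Shared information across electrodes, tracked on days 5, 7, 9 and 12 of network development and collapsed as trapezoidal area under the curve. Rat cortical cultures were treated continuously from plating, with treatment renewed at feeds on DIV 5 and 9; DMSO baseline, negative-direction fit.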

[27] = CCTE_Shafer_MEA_dev_correlation_coefficient_mean: CCTE's Neural Network Formation Assay for Mean Correlation Coefficient, Shafer Lab (AID 2284093; active = hit-call score of the fitted dose curve at least 0.9, where 1 is the maximum; inactive = score below 0.9)
Method in brief: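 Spontaneous activity recorded on days 5, 7, 9 and 12 post-plating; pairwise spike correlations are averaged across active electrodes and collapsed to an area-under-curve. Rat cortical cultures are dosed from plating through 12 days, with compound renewed at media changes.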

Measured: AC50

CN[C@@H]1[C@@H](O)[C@@H](O[C@@H]2[C@@H](O)[C@H](O[C@H]3O[C@H](CN)[C@@H](O)[C@H](O)[C@H]3O)[C@@H](N)C[C@H]2NC(=O)C(O)CN)OC[C@]1(C)O (stereo partly specified)
inactive: [1] | [2] | [3] | [4]

CC(=O)CC(=O)Nc1ccc(S(=O)(=O)O)cc1
inactive: [1] | [2] | [3] | [5] | [4]

CCCCCCCCCCCCCCCC(=O)O[C@@H]1CC(C)=C(/C=C/C(C)=C/C=C/C(C)=C/C=C/C=C(C)/C=C/C=C(C)/C=C/C2=C(C)C[C@@H](OC(=O)CCCCCCCCCCCCCCC)CC2(C)C)C(C)(C)C1
active: [1] 36.2 µM
inactive: [2] | [3] | [4]

C=C1C(=O)O[C@H]2[C@H]1CC/C(C)=C/CC[C@@]1(C)O[C@@H]21
active: [2] 34.3 µM | [3] 36.9 µM
inactive: [1] | [6]

c1ccc2c(c1)ccc1c3ccccc3ccc21
not listed: [3] | [6]
inactive: all other assays above

CCNS(=O)(=O)c1ccc(C)cc1
inactive: [1] | [2] | [5] | [6] | [4]

CCOC(=O)[C@H](CCc1ccccc1)N[C@@H](C)C(=O)N1Cc2cc(OC)c(OC)cc2C[C@H]1C(=O)O
inactive: [1] | [2] | [3] | [6]

CC(C(=O)O)c1ccc2c(c1)Cc1cccnc1O2 (stereo unspecified)
inactive: [1] | [2] | [3] | [6]

CC(O)CCCCn1c(=O)c2c(ncn2C)n(C)c1=O (stereo unspecified)
inactive: [1] | [2] | [4]

NCCCC(O)(P(=O)(O)O)P(=O)(O)O
inactive: [1] | [2] | [5] | [6]

Cc1ccc(C(C)(C)c2ccc(C)cc2)cc1
inactive: [1] | [2] | [3] | [4]

CO[C@H]1O[C@@H]2O[C@@]3(C)CC[C@H]4[C@H](C)CC[C@@H]([C@H]1C)[C@@]24OO3
inactive: [1] | [2] | [5] | [6] | [4]
